hcGAS lum: inhibitors of human cGAS | AID 1259398 | recombinant h-cGAS, ATP depletion, Kinase-Glo luminescence | actives 0.081% (n = 290,000) | inhibition, % at 12.5 µM | Q8N884;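 note: 0% = vehicle reaction and 100% = reaction without DNA for no activity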
Target sequence (Q8N884 whole entry, looked up): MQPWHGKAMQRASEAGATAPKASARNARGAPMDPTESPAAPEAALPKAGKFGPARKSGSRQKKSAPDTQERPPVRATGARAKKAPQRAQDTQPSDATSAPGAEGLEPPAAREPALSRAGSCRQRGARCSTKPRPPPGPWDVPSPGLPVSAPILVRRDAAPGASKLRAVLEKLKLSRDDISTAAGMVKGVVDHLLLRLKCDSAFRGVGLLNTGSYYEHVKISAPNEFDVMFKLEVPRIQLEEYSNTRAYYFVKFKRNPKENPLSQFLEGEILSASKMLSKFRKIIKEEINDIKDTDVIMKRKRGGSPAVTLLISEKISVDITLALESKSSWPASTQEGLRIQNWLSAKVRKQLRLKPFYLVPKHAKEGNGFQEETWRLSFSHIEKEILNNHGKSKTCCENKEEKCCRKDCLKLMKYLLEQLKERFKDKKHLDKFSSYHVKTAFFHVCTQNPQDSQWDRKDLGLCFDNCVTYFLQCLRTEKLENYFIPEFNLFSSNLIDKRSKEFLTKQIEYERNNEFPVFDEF
NPYLR7 ag: mosquito NPYLR7 agonism; HEK293T NPYLR7/Galpha15, GCaMP6s calcium fluorescence; activation, % at 10 µM; actives 0.15% (n = 270,000); in the data active = activation above about 40%;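 note: 0% = vehicle and 100% = reference agonist at the receptor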
mcGAS lum: mouse cGAS inhibition by luminescence | actives 0.15% (n = 160,000) | inhibition, % at 12.5 µM | recombinant cGAS, Kinase-Glo ATP depletion luminescence;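 note: 0% = negative control wells and 100% = reference inhibitor with no enzyme activity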
* marks the source's active call; other numbers are inactive results; ! = not active in a repeat. Hits are enriched below; roughly 0.24% of the tested compounds scored in any of these assays. Cut-off read from the data, not from the text of the source, unless noted: active = inhibition above about 40%; inactive = the rest.

What do the screens show for `CCC(C)[n+]1c(C)cc(C=C2Sc3ccccc3N2C)cc1C` (stereo not given)?
hcGAS lum: 7; NPYLR7 ag: 173*

How did CCC1=NN2C(=N)/C(=C\c3ccccc3Br)C(=O)N=C2S1 do in these assays?
hcGAS lum: 16; NPYLR7 ag: 2

Results for COc1ccc(C=CC(=O)c2cccs2)cc1O ?
hcGAS lum: -12; NPYLR7 ag: 15; mcGAS lum: 55*

What do the screens show for `CNC(=O)CSc1cn(CC(=O)N2CCCCCC2)c2ccccc12`?
hcGAS lum: 3; NPYLR7 ag: -7; mcGAS lum: -3

How did COc1ccc(CCNC(=O)c2ccccc2N2CCC(NC(=O)c3ccc(OC)c(OC)c3)CC2)cc1OC do in these assays?
hcGAS lum: 0; NPYLR7 ag: 8; mcGAS lum: -3

How did N#CCSc1ccccc1C(=O)NCc1ccccc1F do in these assays?
hcGAS lum: -8; NPYLR7 ag: 0

Results for CCOc1nc(Cl)c(C#N)c(-c2ccccc2)c1C#N ?
hcGAS lum: 45*; NPYLR7 ag: 6

How did O=C(O)CN1C(=O)/C(=C/c2c(F)cccc2Cl)SC1=S do in these assays?
hcGAS lum: -3; NPYLR7 ag: -4; mcGAS lum: -1

What do the screens show for `O=C(c1ccc(CN2CCc3ccccc3C2)cc1)N1CCC(O)(CO)CC1`?
hcGAS lum: -5; NPYLR7 ag: -2; mcGAS lum: -9

How did O=C(O)CN1C(=O)/C(=C\c2ccc(I)cc2)SC1=S do in these assays?
hcGAS lum: -6; NPYLR7 ag: -7; mcGAS lum: -4

What do the screens show for `Cc1cc(C(=O)CSc2nnc(N)s2)ccc1Cl`?
hcGAS lum: 3; NPYLR7 ag: 3

How did O=C(O)CN1C(=O)/C(=C2\SC(=S)NC2=O)c2ccccc21 do in these assays?
hcGAS lum: 24; NPYLR7 ag: 0; mcGAS lum: 103*

What do the screens show for `CCOC(=O)c1ccccc1N1C(=O)/C(=C\c2ccncc2)N(C)C1=S`?
hcGAS lum: -6; NPYLR7 ag: -4; mcGAS lum: -3

What do the screens show for `O=c1[nH]c2c(Br)c(Br)c(Cl)cc2o1`?
hcGAS lum: -1; NPYLR7 ag: -2; mcGAS lum: 90*

What do the screens show for `CCCc1ccc(S(=O)(=O)Nc2sc(C)nc2C)cc1`?
hcGAS lum: 4

Results for Nc1c2ccccc2nc2ccccc12 ?
hcGAS lum: 72*; NPYLR7 ag: 2

What do the screens show for `OC1c2ccccc2-c2c3c(cc4c2C1NCC4)OCO3` (stereo not given)?
hcGAS lum: 42*; NPYLR7 ag: 12; mcGAS lum: 44*

What do the screens show for `COc1ccc(CN2CCN(Cc3cccn3-c3ncccn3)CC2CCO)c(C)c1C` (stereo not given)?
hcGAS lum: -6; NPYLR7 ag: 49*; mcGAS lum: -9

How did CN(C)C(CNc1nccnc1-c1cc(C(F)(F)F)cc(C(F)(F)F)c1)c1cccnc1 (stereo not given) do in these assays?
hcGAS lum: -7; NPYLR7 ag: -5; mcGAS lum: -1

Results for CC(C)c1nc(NC(=O)CS(=O)(=O)C2CCCC2)n(C)n1 ?
hcGAS lum: -10; NPYLR7 ag: 3

How did N#Cc1ccc([N+](=O)[O-])c(O)c1 do in these assays?
hcGAS lum: 3; NPYLR7 ag: -7

What do the screens show for `CCn1cc(C(CC(=O)N2CCN(Cc3ccc4c(c3)OCO4)CC2)c2cc(OC)cc(OC)c2)c2ccccc21` (stereo not given)?
hcGAS lum: -13; mcGAS lum: 74*

What do the screens show for `O=c1c(-c2cc(O)c(O)c(O)c2)coc2cc(O)c(O)c(O)c12`?
hcGAS lum: 71*; mcGAS lum: 82*

How did N#CC(=Cc1ccc(C=C(C#N)c2nnc3n2CCCCC3)cc1)c1nnc2n1CCCCC2 do in these assays?
hcGAS lum: -3; NPYLR7 ag: 2

How did CC/C=C/CC(=O)NC[C@@H]1CCNC[C@H]1O do in these assays?
hcGAS lum: -2; NPYLR7 ag: 3; mcGAS lum: -8

What do the screens show for `CC(C)C(C(=O)O)n1c(O)c(C2=c3cc(Br)ccc3=NC2=O)sc1=S` (stereo not given)?
hcGAS lum: -1; NPYLR7 ag: -1; mcGAS lum: -1

What do the screens show for `O=C(NN=Cc1ccccc1C(F)(F)F)c1cnccn1`?
hcGAS lum: 1; NPYLR7 ag: -5; mcGAS lum: 55*

What do the screens show for `CCc1nc(CC#N)nc(N2CCN(C(=O)N(C)C)CC2)c1Cc1cccc(C)c1`?
hcGAS lum: -7; NPYLR7 ag: -1; mcGAS lum: -9

How did COc1ccc(/C=C/C(=O)c2cc(O)ccc2O)cc1 do in these assays?
hcGAS lum: 2; NPYLR7 ag: -6; mcGAS lum: 53*

What do the screens show for `CCOC(=O)c1cc(-c2ccc(OC)cc2)n(-c2ccc(C(=O)NCCc3cccs3)cc2)n1`?
hcGAS lum: -1; NPYLR7 ag: 0; mcGAS lum: -4

How did O=C(c1ccc(Br)cc1)N1CCCC(OCc2ccc(OC(F)(F)F)cc2)C1 (stereo not given) do in these assays?
hcGAS lum: -4; NPYLR7 ag: -2; mcGAS lum: -4

How did CCc1c(C)nc2c(-c3ccccc3)c(C)[nH]n2c1=O do in these assays?
hcGAS lum: 6; NPYLR7 ag: -2

What do the screens show for `O=C(O)CCC(=O)c1cccs1`?
hcGAS lum: 48*; NPYLR7 ag: 0; mcGAS lum: -7

What do the screens show for `O=C(c1cc[nH]c(=O)c1)N1CCOC2(CCCC2)C1`?
hcGAS lum: 3; NPYLR7 ag: -6

Results for Cc1cc(O)c(CN2CCN(CCO)CC2)c2c1C(=O)/C(=C/c1ccccc1)O2 ?
hcGAS lum: -5; NPYLR7 ag: 16; mcGAS lum: -6

How did C=CCSc1ncnc2c1sc1nc3c(cc12)COC(C)(C)C3 do in these assays?
hcGAS lum: 0; NPYLR7 ag: 1; mcGAS lum: 0

How did Cc1cc([N+](=O)[O-])ccc1N1C(=O)/C(=C\c2ccncc2)N(C)C1=S do in these assays?
hcGAS lum: -6; NPYLR7 ag: 20; mcGAS lum: 13

What do the screens show for `N#Cc1c(N)nc2c(c1N)C(Sc1ccccc1)c1ccc(O)cc1O2` (stereo not given)?
hcGAS lum: -6; NPYLR7 ag: 413*

Results for O=C1CSC(=S)N1N=Cc1cc(Br)c(O)c(Br)c1 ?
hcGAS lum: 43*; NPYLR7 ag: 67*; mcGAS lum: 60*

How did COc1ccccc1-c1cc(C(=O)NCCN2CCCCC2)nc2cc(-c3ccc(Cl)cc3)nn12 do in these assays?
hcGAS lum: -1; NPYLR7 ag: 14; mcGAS lum: -6

How did Cc1c(C(=O)N2CCN(C(=O)Cc3ccccc3)CC2)cc(-c2ccc(Cl)cc2)n1-c1ccccc1F do in these assays?
hcGAS lum: -3; NPYLR7 ag: 15; mcGAS lum: -5

What do the screens show for `CCOc1ccc(/C=C2N=C(/C=C/c3ccccc3)OC/2=O)cc1`?
hcGAS lum: -4; NPYLR7 ag: 66*

What do the screens show for `CCN1CCN(C(=O)c2ccc(Cn3ccsc3=NC(=O)c3ccc(OC)c(OC)c3)o2)CC1`?
hcGAS lum: -16; NPYLR7 ag: 45*

Bioassay records from PubChem.
